Laboratory results: PubChem BioAssay

What follows are compounds tested against Homeobox protein Hox-A13 (Mus musculus) (UniProt Q62424) (assay: inhibitors of HoxA13-DNA binding, primary screen, biochemical, fluorescence polarization, labeled oligonucleotide (AID 1185)). Settings: 15 min, higher = more signal, called active from +8 up or from −8 down.
Chain of Homeobox protein Hox-A13 (Mus musculus) (Q62424 whole entry, looked up): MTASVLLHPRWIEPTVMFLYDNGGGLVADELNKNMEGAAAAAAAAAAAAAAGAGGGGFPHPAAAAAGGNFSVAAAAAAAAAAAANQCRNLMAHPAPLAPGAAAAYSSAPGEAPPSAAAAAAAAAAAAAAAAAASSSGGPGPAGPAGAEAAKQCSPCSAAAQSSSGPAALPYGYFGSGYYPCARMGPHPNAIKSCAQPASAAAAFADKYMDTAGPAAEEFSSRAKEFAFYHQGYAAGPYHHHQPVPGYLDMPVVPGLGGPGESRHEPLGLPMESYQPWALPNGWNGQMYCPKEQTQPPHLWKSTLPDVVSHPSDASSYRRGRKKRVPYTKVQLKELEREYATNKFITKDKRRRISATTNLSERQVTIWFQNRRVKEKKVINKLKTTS

z-score, inactive:
COC(=O)CC=C[C@@H](C)[C@H](OC)c1ccccc1Br -0.0487
C[C@@H](c1ccccc1)N1C(=O)[C@H]2[C@H]3[C@H](O)[C@H](O)CC(=NOC[C@@H](O)COCc4ccco4)[C@@H]3CC[C@H]2C1=O -1.25
O=C1[C@H]2[C@H]3[C@H](O)[C@H](O)CC(=NOC[C@@H](O)COCc4ccco4)[C@H]3CC[C@H]2C(=O)N1C1CCCCC1 -0.271
CC[C@@H](c1ccccc1)n1c(=O)n2n(c1=O)[C@H]1[C@H](O)[C@@H]3O[C@@H]3C(=NOCC=C(C)CCC=C(C)C)[C@H]1CC2 -3.96
C[C@H]1Cc2c(-c3ccccc3)nc3c(c2CO1)CN(CCOc1ccccc1)CC3 -5.41
CCOC(=O)C1=CC[C@H]2C(=O)N(CC)C(=O)[C@@H]12 -2.15
COC(=O)[C@@]1(Cc2ccccc2)[C@H]2c3cc(C(=O)N4CCCC4)n(Cc4ccccn4)c3C[C@H]2CN1C(=O)c1ccccc1 -6.05
CC(=O)OC[C@H]1O[C@H](CCON=C(C)CCN2CCc3nc(-c4ccccc4)c(-c4ccccc4)cc3C2)C=C[C@@H]1OC(C)=O -4.36
COC(=O)C1=C(C)[C@@H](O)[C@@H](C)[C@H](c2c(OC)c(OC)c(C)c(OC)c2OC)O1 -0.388
CC(=O)O[C@H]1C2=C(C(=O)[C@@H]3O[C@@H]31)[C@H]1C(C)O[C@@H]2[C@@]23C(=O)[C@@H]4O[C@@H]4[C@@H](O)C2=CO[C@H](C)[C@@H]13 (some centres undefined) -0.465
CC(=O)OC[C@H]1O[C@H](C#CCCCc2ccccc2)C=C[C@@H]1OC(C)=O -5.95
C[C@@H](c1ccccc1)N1C(=O)[C@H]2[C@H]3[C@H](O)C=CC(=O)[C@@H]3CC[C@H]2C1=O -0.308
CC(CCN1CCc2nc(-c3ccccc3)c(-c3ccccc3)cc2C1)=NOC[C@@H](C)[C@H](OCc1ccccc1)C(C)C -0.978
CO[C@@H]1COC(=O)CC=C[C@@H](C)COC(=O)[C@H](COCc2ccccc2)NC(=O)CC=C[C@H]1C -0.119
CCN1C(=O)[C@H]2[C@H]3[C@H](O)[C@H](O)CC(=NOCc4ccccc4)[C@@H]3CC[C@H]2C1=O 0.697
COC(=O)[C@@H]1CC[C@H](C)[C@@H](c2ccc(C)cc2)N1C(=O)c1ccc(C=NOC[C@@H](O)COCc2ccco2)cc1 -6.19
COc1ccc(O[C@@H]2[C@H](O)CO[C@H]2C=CC#Cc2ccccc2)cc1 -3.09
CC[C@@H](c1ccccc1)n1c(=O)n2n(c1=O)[C@H]1[C@H](O)[C@@H]3O[C@@H]3C(=NOCC(C)C)[C@H]1CC2 -2.28
COC(=O)[C@H](C)NC(=O)CCC1CC(OC(=O)NCc2cccc3ccccc23)CC2(CCCC(COC(=O)NCCc3ccc(Cl)cc3)O2)O1 (some centres undefined) -1.77
CCCCCCc1nc(CCCc2cc3c(c(CCCCCC)n2)[Si](C(C)C)(C(C)C)O[C@H]3c2ccccc2)cc2c1[Si](C(C)C)(C(C)C)O[C@H]2c1ccccc1 -2.79
CC(=O)OC[C@H]1O[C@@H](ON=C[C@@H](C)[C@H](OCc2ccccc2)C(C)C)[C@H](OC(C)=O)[C@@H](OC(C)=O)[C@@H]1OC(C)=O -4.44
CC(C)CON=C1C[C@@H](O)[C@@H](O)[C@@H]2[C@@H]3C(=O)N([C@@H](C)c4ccccc4)C(=O)[C@@H]3CC[C@H]12 0.0364
C#CCCCON=C1C[C@@H](O)[C@@H](O)[C@@H]2[C@@H]3C(=O)N(CCC(=O)OCC)C(=O)[C@@H]3CC[C@@H]12 -5.09
O=C1CCCC=C1C(O)CCOCc1ccccc1 (centres undefined) -0.861
